PrP UTR inh = inhibition of PrP 5' UTR reporter expression; cell-based PrP 5' UTR mRNA reporter, plate reader; inhibition, % (test concentration not listed); actives 0.35% (n = 340,000); AID 488862, 2010; in the data active means inhibition above about 52%; further: 0 = median of the neutral control wells
BioA inh = M. tuberculosis BioA enzyme inhibitors, primary screen, biochemical, plate reader, single point, HTS | AID 602481, 2012 | actives 0.096% (n = 360,000) | inhibition, % at 9.99 µM | 7,8-diaminopelargonic acid synthase BioA (Mycobacterium tuberculosis) | purified M. tuberculosis BioA enzyme; in the data active means inhibition above about 40%
Y pestis TopoI = Yersinia pestis topoisomerase I inhibitors, primary screen, biochemical, cleavage product accumulation, plate reader, single point; AID 504884, 2011; activity, % at 10 µM; Y. pestis Topo-I cleavage product accumulation; DNA topoisomerase I (Yersinia pestis CO92); actives 0.064% (n = 360,000); in the data active means activity above about 50%, passing the limit was not always enough
PfHsp40 yeast = rescue of yeast from PfHsp40 toxicity, primary screen, S. cerevisiae, ATP luminescence | actives 0.68% (n = 340,000) | AID 504582, 2011 | growth rescue, % at 12.5 µM | S. cerevisiae expressing PfHsp40, growth rescue; in the data active means growth rescue above about 28%, passing the limit was not always enough;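 further: yeast W303a lacking pdr1 and pdr3 grown in galactose medium; growth measured after three days at 30 °C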
FadD28 FP inh = inhibitors of FadD28 bisubstrate probe binding, primary screen, biochemical, fluorescence polarization, single point. Mycobacterium tuberculosis FadD28 fatty-acid-AMP ligase. AID 588549, 2011. inhibition, % at 12.5 µM. actives 0.22% (n = 360,000); in the data active means inhibition above about 8.5%, passing the limit was not always enough
PrP 5UTR single = prion 5' UTR mRNA inhibition, cherry-pick retest. inhibition, % at 2.5 µM. actives 48% (n = 1,100). cell-based prion protein 5' UTR reporter, plate reader. shares compounds with PrP UTR inh; in the data active means inhibition above about 54%
* hit, by the source's call; ? = inconclusive; . = not tested or not shown. A selection: hits, their analogues and other compounds. The true share with any hit is near 1.1%.

SMILES	PrP UTR inh	BioA inh	Y pestis TopoI	PfHsp40 yeast	FadD28 FP inh	PrP 5UTR single
C=CCn1c(SCc2c(C)noc2C)nc2ccccc2c1=O	66.7*	5.3	11.4	0.0	-2.8	82.4*
O=C(c1cc2n(n1)C(C(F)(F)F)CC(c1ccco1)N2)N1CCc2ccccc2C1 (configuration not stated)	64.4*	-2.2	4.0	1.5	0.9	-16.7
O=C(O)Cc1sc(Nc2ccc(Cl)cc2)nc1-c1cccs1	88.3*	.	.	0.9	.	-23.8
CCOc1ccc(C(=O)C(c2ccccc2)N2CCOCC2)cc1 (configuration not stated)	81.7*	-2.0	1.1	-0.5	1.6	-0.9
C[C@H](CO)N1C[C@H](C)[C@@H](CN(C)Cc2cccnc2)Oc2ncc(-c3ccc(C#N)cc3)cc2C1=O	.	10.4	.	.	.	.
CCCCCCN1C=CC(=C2C(=O)c3ccccc3C2=O)C=C1	72.0*	0.3	-6.2	0.6	-2.0	71.6*
CCOC(=O)NC(=O)/C(C#N)=N/Nc1c(F)cccc1F	61.1*	.	-0.9	0.6	-2.5	30.1
C[C@H]1CN([C@@H](C)CO)S(=O)(=O)c2ccc(C#Cc3ccccn3)cc2O[C@H]1CN(C)Cc1cccc(F)c1	.	-0.3	.	.	.	.
CCOC(=O)c1cnn(-c2ccccc2)c1NC(=O)CN1CCOCC1	74.3*	.	0.2	-0.1	-1.7	-50.4
CCOc1ccc(CN2C(=O)c3ccccc3C2=O)cc1C(=O)NC1CC(C)(C)NC(C)(C)C1	84.7*	1.0	-2.8	1.8	-13.3	-13.3
CC1=C/C(=C(/c2ccc(O)c(C)c2)c2ccccc2S(=O)(=O)O)C=CC1=O	-12.1	9.7	3.9	0.6	0.4	.
CN(C)C(=O)c1cccc(-c2ccc([C@H]3[C@H]4CN(CCC(F)(F)F)CCCCN4[C@H]3CO)cc2)c1	.	-0.7	.	.	.	.
CC(=O)Nc1cc2nn(-c3ccccc3)nc2cc1Cl	-111.0	-2.1	6.6	1.0	-0.3	.
C[C@H](CO)N1C[C@H](C)[C@@H](CN(C)C(=O)Nc2ccccc2)Oc2c(NC(=O)c3ccncc3)cccc2C1=O	62.4*	-1.3	-4.1	0.7	-1.0	-25.1
CCC1=Nc2cc(C(=O)NCc3ccco3)ccc2Sc2ccc(C)cc21	69.2*	-0.4	33.8	1.7	-2.1	85.7*
COC(=O)c1ccc(CCc2cc(O)c(Br)cc2O)cc1	86.8*	.	-8.7	0.0	0.0	-28.6
C[C@@H]1CN([C@H](C)CO)C(=O)Cc2cc(NC(=O)NC3CCCCC3)ccc2O[C@@H]1CN(C)Cc1ccc(C(=O)O)cc1	.	4.2	.	.	.	.
O=C(Oc1c(CN2CCOCC2)cc(Cl)c2cccnc12)c1cccs1	13.6	-1.1	8.4	-0.1	-1.7	.
Cc1nc2cc(-c3ccccc3)sc2c(=O)n1N	80.9*	.	13.1	-1.2	1.2	78.5*
Nc1cc(C(Cl)=C(Cl)Cl)c(S(N)(=O)=O)cc1S(N)(=O)=O	64.2*	-4.4	-1.6	0.3	-1.1	-2.1
Cc1noc(C)c1S(=O)(=O)Nc1ccc2c(c1)C(=O)N([C@@H](C)CO)C[C@@H](C)[C@@H](CN(C)C(=O)NC1CCCCC1)OCCCC[C@H](C)O2	.	-0.8	.	.	.	.
CO[C@@H]1CN(C)C(=O)c2cc(NC(=O)c3ccc(Oc4ccccc4)cc3)ccc2OC[C@@H](C)NC[C@@H]1C	.	0.1	.	.	.	.
CN(C)CC/C=C1\c2ccccc2Sc2ccc(Cl)cc21	9.0	2.7	2.3	1.1	-3.4	.
CC(OC(=O)C1CCN(c2ccc(C(F)(F)F)cn2)CC1)C(=O)c1ccccc1 (configuration not stated)	8.6	-0.7	25.5	5.3	-2.0	.
N=C(N)SCCc1cccc(CCSC(=N)N)c1	70.5*	-0.9	1.7	1.0	-3.5	-20.7
SMILES	PrP UTR inh	BioA inh	Y pestis TopoI	PfHsp40 yeast	FadD28 FP inh	PrP 5UTR single
Nc1ncnc2c(C3OC(CO)C(O)C3O)c[nH]c12 (configuration not stated)	95.1*	.	-2.9	-1.2	-3.0	97.3*
COc1cc(C(=O)NNC(=S)NC(=O)c2ccccc2C)cc(OC)c1OC	-25.8	.	-1.3	6.2	-0.4	.
C=CCn1c(O)c(C=Nc2ccc(OC)cc2C)c(=O)[nH]c1=O	55.2*	-1.8	4.5	4.1	1.2	0.4
COc1cc(SC)ccc1C(=O)Nc1ccc(C)cc1C	-67.3	2.4	21.2	-0.6	1.4	.
COCC(=O)N1C[C@@H](C)[C@H](OC)CN(C)C(=O)c2ccc(NC(=O)C3CCC3)cc2OC[C@H]1C	.	-0.7	.	.	.	.
Cc1c(N(C)C(=O)c2ccco2)c(=O)n(-c2ccccc2)n1C	-13.0	1.4	1.8	3.3	-1.3	.
Oc1c(Cl)cc(Cl)cc1/C=C/c1ccc2cccc(O)c2n1	-27.5	.	2.4	10.2	-3.6	.
CSc1ncccc1C(=O)N1CCN(S(=O)(=O)c2cc(C)ccc2C)CC1	-20.2	-0.3	24.1	-1.9	-3.8	.
CCOc1ccccc1C(=O)N1CCN(c2ccc(C(F)(F)F)cn2)CC1	62.0*	1.5	28.4	1.6	-0.7	8.3
COc1ccc(S(=O)(=O)N(C)C[C@H]2Oc3ccc(NC(=O)Nc4ccc5c(c4)OCO5)cc3CC(=O)N([C@@H](C)CO)C[C@H]2C)cc1	.	-0.4	.	.	.	.
CCN(CCCl)c1cc(CN(C)C)cc(NC(=O)c2ccc(C(=O)Nc3cc(CN(C)C)cc(N(CC)CCCl)c3)cc2)c1	95.1*	.	-45.5	-0.3	-0.7	90.7*
Cc1cc(NC(=O)CSc2nc(-c3ccco3)cc(C(F)(F)F)n2)no1	66.9*	-1.1	-0.8	-1.2	-0.6	89.8*
CN1CCc2c(sc(NC(=O)c3ccc([N+](=O)[O-])o3)c2C(N)=O)C1	91.1*	0.6	-6.7	-0.4	0.3	96.7*
O=C(O)c1ccc(O)c(O)c1	-11.1	-0.5	-5.6	-0.5	-0.7	.
Cc1csc(NC(=O)c2cn3ccccc3n2)n1	75.9*	-0.7	3.7	0.2	-0.4	?
Cc1nnc(SCC(=O)Nc2cc(-c3cc(C)c(C)cc3C)nn2-c2ccccc2)s1	58.9*	.	37.1	2.8	-5.2	-8.8
CCC1=Nc2cc(C(=O)NCCCOC)ccc2Sc2ccccc21	77.0*	-1.3	-6.6	0.5	0.0	36.2
CCN1CCN(C(=S)NC(=O)c2cccs2)CC1	-14.3	-1.3	1.3	0.3	-1.0	.
Cc1ccc(S(=O)(=O)N2CCC(=O)CC2c2ccccc2)cc1 (configuration not stated)	56.2*	1.2	-2.2	-0.9	-1.4	-39.3
COc1ccc(C2/C(=C(/O)c3ccc(Cl)cc3)C(=O)C(=O)N2CCN2CCOCC2)c(OC)c1 (configuration not stated)	63.2*	.	4.8	-0.6	0.6	-9.3
OCCN1CCN(CC/C=C2/c3ccccc3Sc3ccc(Cl)cc32)CC1	82.4*	2.8	6.7	-0.2	-4.8	-19.3
